“And” between values parts separate entries of the source, which are not always exact repeats. Equal values may be shown once. The campaign covered roughly 5,500 compounds. About 2,000 (36%) were called active. Roughly 18% stayed inconclusive and do not appear here. Rule as the data show it: active = normalized growth mostly below about 0.91 (no sharp cut-off); inconclusive = no clear call, values can overlap the other calls; inactive = mostly above about 0.92. Some of the results follow.
Assay: chemical genetic growth profiling, strain panel (AID 1159580);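 also: tested at 20 µM; growth read once vehicle control cultures reached saturation at 30 °C; 1 = growth at the plate median or of vehicle wells; lower values mean less growth of the strain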
Conditions: S. cerevisiae deletion strains, growth OD

Measured: normalized growth

Cc1ccccc1C(OCCN(C)C)c1ccccc1 (centres undefined)
inactive: locus YAL021C, strain ccr4, active compounds read low 0.977 | locus YAL026C, strain drs2, active compounds read low 1 | locus YAL030W, strain snc1, active compounds read low 1 | locus YAL040C, strain CLN3, active compounds read low 0.992 | locus YBL061C, strain skt5, active compounds read low 1 | locus YBR009C, strain hhf1, active compounds read low 0.996 | locus YBR021W, strain FUR4, active compounds read low 0.913 | locus YBR023C, strain chs3, active compounds read low 1.01 | locus YBR171W, strain sec66, active compounds read low 1.01 | locus YBR229C, strain ROT2, active compounds read low 1 | locus YBR231C, strain swc5, active compounds read low 1 | locus YBR279W, strain paf1, active compounds read low 0.993 | locus YCL011C, strain gbp2, active compounds read low 1.01 | locus YCL016C, strain dcc1, active compounds read low 1.01 | locus YCL029C, strain bik1, active compounds read low 1.01 | locus YCL061C, strain MRC1 (second series), active compounds read low 0.987 | locus YCL061C, strain MRC1, active compounds read low 1.01 | locus YCL069W, strain vba3, active compounds read low 1.01 | locus YCR088W, strain abp1, active compounds read low 1 | locus YDL005C, strain med2, active compounds read low 0.986 | locus YDL035C, strain GPR1, active compounds read low 1.01 | locus YDL040C, strain nat1, active compounds read low 1.01 | locus YDL074C, strain BRE1, active compounds read low 0.959 | locus YDL101C, strain DUN1, active compounds read low 1 | locus YDL134C, strain PPH21, active compounds read low 1.01 | locus YDL185W, strain tfp1, active compounds read low 1.02 | locus YDL192W, strain arf1, active compounds read low 1.01 | locus YDR001C, strain nth1, active compounds read low 1.01 | locus YDR069C, strain doa4, active compounds read low 0.994 | locus YDR101C, strain arx1, active compounds read low 1.01 | locus YDR137W, strain rgp1, active compounds read low 1.07 | locus YDR150W, strain NUM1, active compounds read low 0.994 | locus YDR159W, strain sac3, active compounds read low 1.01 | locus YDR162C, strain NBP2, active compounds read low 0.993 | locus YDR195W, strain ref2 0.996 | locus YDR297W, strain sur2, active compounds read low 1.01 | locus YDR318W, strain mcm21, active compounds read low 1.02 | locus YDR334W, strain swr1, active compounds read low 1.01 | locus YDR335W, strain msn5, active compounds read low 1 | locus YDR363W, strain ESC2, active compounds read low 0.998 | locus YDR388W, active compounds read low 1.01 | locus YDR392W, strain spt3, active compounds read low 0.966 | locus YDR502C, strain sam2, active compounds read low 1.01 | locus YEL003W, strain gim4, active compounds read low 0.981 | locus YEL037C, strain rad23, active compounds read low 0.999 | locus YEL061C, strain CIN8 (second series), active compounds read low 1.01 | locus YEL061C, strain CIN8, active compounds read low 1 | locus YER002W, strain NOP16, active compounds read low 1.01 | locus YER015W, strain faa2, active compounds read low 1 | locus YER016W, strain bim1, active compounds read low 0.998 | locus YER110C, active compounds read low 1.01 | locus YER111C, strain swi4, active compounds read low 1 | locus YER155C, strain BEM2 (second series), active compounds read low 1.01 | locus YER155C, strain BEM2, active compounds read low 1.01 | locus YER167W, strain BCK2, active compounds read low 1 | locus YFR010W, strain ubp6, active compounds read low 1 | locus YGL078C, strain dbp3, active compounds read low 1 | locus YGL086W, strain mad1, active compounds read low 0.994 | locus YGL167C, strain pmr1, active compounds read low 1.01 | locus YGL173C, strain kem1, active compounds read low 0.994 | locus YGL227W, strain vid30, active compounds read low 1.02 | locus YGL240W, strain doc1, active compounds read low 0.994 | locus YGL248W, strain PDE1, active compounds read low 1 | locus YGL253W, strain hxk2, active compounds read low 1.01 | locus YGR078C, strain PAC10, active compounds read low 1 | locus YGR135W, strain pre9, active compounds read low 1 | locus YGR252W, strain gcn5, active compounds read low 0.902 | locus YHR013C, strain ard1, active compounds read low 0.986 | locus YHR027C, strain rpn1, active compounds read low 0.997 | locus YHR030C, strain SLT2, active compounds read low 1 and 0.992 | locus YHR079C, strain IRE1 (second series), active compounds read low 1.02 | locus YHR079C, strain IRE1, active compounds read low 0.973 | locus YHR094C, strain hxt1, active compounds read low 1 | locus YHR129C, strain ARP1, active compounds read low 1.01 | locus YHR142W, strain chs7, active compounds read low 1.01 | locus YHR200W, strain rpn10, active compounds read low 1.01 | locus YIL066C, strain RNR3, active compounds read low 1.01 | locus YIL073C, strain SPO22, active compounds read low 1.05 | locus YIL125W, strain kgd1, active compounds read low 0.994 | locus YIR030C, strain dcg1, active compounds read low 1.02 | locus YJL092W, strain hpr5, active compounds read low 1.01 | locus YJL095W, strain BCK1 (second series), active compounds read low 1.01 | locus YJL095W, strain BCK1, active compounds read low 0.983 and 0.99 | locus YJL115W, strain asf1, active compounds read low 0.992 | locus YJL129C, strain trk1, active compounds read low 0.986 | locus YJL134W, strain LCB3, active compounds read low 1 | locus YJL154C, strain vps35, active compounds read low 1 | locus YJL164C, strain tpk1, active compounds read low 0.991 | locus YJL166W, strain qcr8, active compounds read low 1.01 | locus YJL168C, strain set2, active compounds read low 1.01 | locus YJL187C, strain SWE1 (second series), active compounds read low 1 | locus YJL187C, strain SWE1, active compounds read low 1.01 | locus YJR043C, strain POL32, active compounds read low 0.995 | locus YJR066W, strain TOR1, active compounds read low 0.952

From PubChem BioAssay AID1159580 (chemical genetic matrix, 2015)
